{"source": "PubChem BioAssay (EPA / NIEHS)", "note": "Where a structure was tested more than once in an assay, its records may differ in their call. Calls of active or inactive are those of the source. How the source made its calls: active means hit-call score of the fitted dose curve at least 0.9, where 1 is the maximum; inactive means score below 0.9.", "data": [{"read-out": "Thrombomodulin, THBD (gene 7056)", "experiment": "BSK_3C_Thrombomodulin: BioMAP Diversity Plus: 3C Assay for Thrombomodulin Biomarker Activity (AID 2283029)", "conditions": "primary human endothelial cells (HUVEC); actives raise or lower the signal", "protocol": "BSK_3C is a cell-based, multiplexed-readout assay that uses umbilical vein endothelium, a human vascular primary cell, with measurements taken at 24 hours after chemical dosing in a 96-well plate.BSK_3C_Thrombomodulin is an assay component measured in the BSK_3C assay. It measures Thrombomodulin antibody related to regulation of gene expression using ELISA technology.Data from the assay component BSK_3C_Thrombomodulin was analyzed into 1 assay endpoint. This assay endpoint, BSK_3C_Thrombomodulin, was analyzed with bidirectional fitting relative to DMSO as the negative control and baseline of activity. Using a type of binding reporter, gain or loss-of-signal activity can be used to understand changes in the signaling as they relate to the gene THBD. Furthermore, this assay endpoint can be referred to as a primary readout, because this assay has produced multiple assay endpoints where this one serves a signaling function. To generalize the intended target to other relatable targets, this assay endpoint is annotated to the gpcr intended target family, where the subfamily is rhodopsin-like receptor.\nThe levels of cell surface (or secreted, indicated by the prefix \"s\") biomarker endpoints were measured by ELISA. Overt cytotoxicity to cells in confluent adherent cultures (all systems other than the BT system) was assessed by measuring total protein levels using sulforhodamine B (SRB) staining in parallel cultures at the time of biomarker measurements, indicated as SRB endpoints. For proliferation assays for adherent cell types, individual cell types are cultured at sub-confluence and relative cell numbers quantified by SRB staining at time points optimized for each system (48 h: 3C and CASM3C systems; 72 h: BT and HDF3CGF systems; 96 h: SAg system). SRB was performed by staining cells with 0.1% SRB after fixation with 10% TCA and reading wells at 560 nm.Viability and proliferation of PBMC (T cells) was quantified by Alamar Blue reduction for the SAg and BT systems. For PBMC viability (referred to as PBMC Cytotoxicity within the assay endpoint names), cells were plated (75,000/well in a 96-well plate) and then chemical samples added for 1 h before addition of activators, SEB and TSST-1 (20 ng/mL final concentration each). Cells were incubated for 90 h. Then, Alamar Blue (20 uL/well) (Invitrogen, Cat DAL1100) was added for 6 h, and the plates were read with a fluorescence microplate reader at 546/580 nm (excitation/emission). For PBMC proliferation, cells were plated and activated as above but incubated for only 16 h prior to addition of Alamar Blue. Plates were read after 6 h.", "values": [{"molecule": "CC=C(C)C(C)=O", "outcome": "inactive"}, {"molecule": "O=C(Oc1ccccc1)c1ccccc1C(=O)Oc1ccccc1", "outcome": "inactive"}, {"molecule": "Cc1c(O)cccc1O", "outcome": "inactive"}, {"molecule": "Clc1cc(Cl)c(Cl)c(Cl)c1Cl", "outcome": "inactive"}, {"molecule": "O=C(O)C(F)(F)C(F)(F)C(F)(F)C(F)(F)C(=O)O", "outcome": "inactive"}, {"molecule": "CC/C=C\\CCOC(=O)c1ccccc1O", "outcome": "inactive"}, {"molecule": "CC/C=C\\C/C=C\\C/C=C\\CCCCCCCC(=O)OC", "AC50": "5.05 µM (active)"}, {"molecule": "Nc1cccc(N)n1", "outcome": "inactive"}, {"molecule": "CC(C)CCCCCOC(=O)CS", "outcome": "inactive"}, {"molecule": "O=C1CCCCCCCCCCCN1", "outcome": "inactive"}, {"molecule": "CC(c1cc(C(C)(C)C)cc(C(C)(C)C)c1O)c1cc(C(C)(C)C)cc(C(C)(C)C)c1O", "outcome": "inactive"}, {"molecule": "O=C1CCCCCCCCCCC1", "outcome": "inactive"}, {"molecule": "CCCCCCC=O", "outcome": "inactive"}, {"molecule": "CCCC(C)C(=O)OCC", "note": "(stereo not given)", "outcome": "inactive"}, {"molecule": "C=C(C)C(=O)OCCCCCCCCCCCC", "outcome": "inactive"}, {"molecule": "CCc1cccc(C)c1N(C(=O)CS(=O)(=O)O)C(C)COC", "note": "(stereo not given)", "outcome": "inactive"}, {"molecule": "C=CC(=O)OCCCCCCOC(=O)C=C", "outcome": "inactive"}, {"molecule": "C=CC(=O)NC(C)(C)C", "outcome": "inactive"}, {"molecule": "C[N+](C)(C)CCCNS(=O)(=O)C(F)(F)C(F)(F)C(F)(F)C(F)(F)C(F)(F)C(F)(F)C(F)(F)C(F)(F)F", "outcome": "inactive"}, {"molecule": "CCNc1nc(NC(C)(C)C)nc(OC)n1", "outcome": "inactive"}, {"molecule": "CCCCCCCCCCCC(=O)N(C)CC(=O)O", "outcome": "inactive"}, {"molecule": "Nc1nc(N)nc(-c2ccccc2)n1", "outcome": "inactive"}, {"molecule": "CCCCCC1=CCCC1=O", "outcome": "inactive"}, {"molecule": "CC=C(C)C=CC=C(C)C", "AC50": "3.97 µM (active)"}, {"molecule": "Nc1ccc(C(=O)O)cc1", "outcome": "inactive"}, {"molecule": "O=C(Cl)c1c(Cl)c(Cl)c(C(=O)Cl)c(Cl)c1Cl", "outcome": "inactive"}, {"molecule": "CCCCCCCCCCCC(C)=O", "outcome": "inactive"}, {"molecule": "C=CC(=O)OCC(C)OCC(C)OCC(C)OC(=O)C=C", "note": "(stereo not given)", "outcome": "inactive"}, {"molecule": "Oc1c(Cl)cc(Cl)c(Cl)c1Cl", "outcome": "inactive"}, {"molecule": "CC(Cl)COP(=O)(OCC(C)Cl)OCC(C)Cl", "note": "(stereo not given)", "outcome": "inactive"}, {"molecule": "Oc1ccccc1Cc1ccccc1O", "outcome": "inactive", "AC50": "11.7 µM (active)"}, {"molecule": "C1CNCCN1", "outcome": "inactive"}, {"molecule": "C=CC(=O)NCOCCCC", "outcome": "inactive"}, {"molecule": "COC(OC)(C(=O)c1ccccc1)c1ccccc1", "outcome": "inactive"}, {"molecule": "CCC1(C)C(=O)N(Cl)C(=O)N1Cl", "note": "(stereo not given)", "outcome": "inactive"}, {"molecule": "CCOC(=O)C1=NOC(c2ccccc2)(c2ccccc2)C1", "outcome": "inactive"}, {"molecule": "C=CCCCCCCCCC=O", "outcome": "inactive"}, {"molecule": "CCCCCCOC(=O)CCCCC(=O)OCCCCCC", "outcome": "inactive"}, {"molecule": "CC(C)c1cccc(C(C)C)c1N", "outcome": "inactive"}]}]}
